# Measured potencies and affinities stand elsewhere. Inconclusive results are not listed. Unmarked numbers belong to inactive results.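 The calls were made as follows: active = compounds lowering the FRET ratio whose fitted half-maximal concentration is at most twice their top tested dose; inconclusive = flat partial drop between 30 and 70 percent, or bad fit; inactive = the rest.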
# Molecular target: Voltage-dependent L-type calcium channel subunit alpha-1D (Homo sapiens) (UniProt Q01668)
# Experiment: inhibitors of CaV1.3 ICDI-IQ binding, dose response, cell-based, HEK293, YFP-IQ/CFP-ICDI FRET, cherry-picks (AID 1053205);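 also: 0% = median of neutral control wells and -100% = median of positive control wells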
# Conditions: HEK293 YFP-IQ/CFP-ICDI FRET ratio, 10 min; series mostly up to 35 µM; FRET change, negative = inhibition: at the top concentration
# Chain of Voltage-dependent L-type calcium channel subunit alpha-1D (Homo sapiens) (Q01668 whole entry, looked up): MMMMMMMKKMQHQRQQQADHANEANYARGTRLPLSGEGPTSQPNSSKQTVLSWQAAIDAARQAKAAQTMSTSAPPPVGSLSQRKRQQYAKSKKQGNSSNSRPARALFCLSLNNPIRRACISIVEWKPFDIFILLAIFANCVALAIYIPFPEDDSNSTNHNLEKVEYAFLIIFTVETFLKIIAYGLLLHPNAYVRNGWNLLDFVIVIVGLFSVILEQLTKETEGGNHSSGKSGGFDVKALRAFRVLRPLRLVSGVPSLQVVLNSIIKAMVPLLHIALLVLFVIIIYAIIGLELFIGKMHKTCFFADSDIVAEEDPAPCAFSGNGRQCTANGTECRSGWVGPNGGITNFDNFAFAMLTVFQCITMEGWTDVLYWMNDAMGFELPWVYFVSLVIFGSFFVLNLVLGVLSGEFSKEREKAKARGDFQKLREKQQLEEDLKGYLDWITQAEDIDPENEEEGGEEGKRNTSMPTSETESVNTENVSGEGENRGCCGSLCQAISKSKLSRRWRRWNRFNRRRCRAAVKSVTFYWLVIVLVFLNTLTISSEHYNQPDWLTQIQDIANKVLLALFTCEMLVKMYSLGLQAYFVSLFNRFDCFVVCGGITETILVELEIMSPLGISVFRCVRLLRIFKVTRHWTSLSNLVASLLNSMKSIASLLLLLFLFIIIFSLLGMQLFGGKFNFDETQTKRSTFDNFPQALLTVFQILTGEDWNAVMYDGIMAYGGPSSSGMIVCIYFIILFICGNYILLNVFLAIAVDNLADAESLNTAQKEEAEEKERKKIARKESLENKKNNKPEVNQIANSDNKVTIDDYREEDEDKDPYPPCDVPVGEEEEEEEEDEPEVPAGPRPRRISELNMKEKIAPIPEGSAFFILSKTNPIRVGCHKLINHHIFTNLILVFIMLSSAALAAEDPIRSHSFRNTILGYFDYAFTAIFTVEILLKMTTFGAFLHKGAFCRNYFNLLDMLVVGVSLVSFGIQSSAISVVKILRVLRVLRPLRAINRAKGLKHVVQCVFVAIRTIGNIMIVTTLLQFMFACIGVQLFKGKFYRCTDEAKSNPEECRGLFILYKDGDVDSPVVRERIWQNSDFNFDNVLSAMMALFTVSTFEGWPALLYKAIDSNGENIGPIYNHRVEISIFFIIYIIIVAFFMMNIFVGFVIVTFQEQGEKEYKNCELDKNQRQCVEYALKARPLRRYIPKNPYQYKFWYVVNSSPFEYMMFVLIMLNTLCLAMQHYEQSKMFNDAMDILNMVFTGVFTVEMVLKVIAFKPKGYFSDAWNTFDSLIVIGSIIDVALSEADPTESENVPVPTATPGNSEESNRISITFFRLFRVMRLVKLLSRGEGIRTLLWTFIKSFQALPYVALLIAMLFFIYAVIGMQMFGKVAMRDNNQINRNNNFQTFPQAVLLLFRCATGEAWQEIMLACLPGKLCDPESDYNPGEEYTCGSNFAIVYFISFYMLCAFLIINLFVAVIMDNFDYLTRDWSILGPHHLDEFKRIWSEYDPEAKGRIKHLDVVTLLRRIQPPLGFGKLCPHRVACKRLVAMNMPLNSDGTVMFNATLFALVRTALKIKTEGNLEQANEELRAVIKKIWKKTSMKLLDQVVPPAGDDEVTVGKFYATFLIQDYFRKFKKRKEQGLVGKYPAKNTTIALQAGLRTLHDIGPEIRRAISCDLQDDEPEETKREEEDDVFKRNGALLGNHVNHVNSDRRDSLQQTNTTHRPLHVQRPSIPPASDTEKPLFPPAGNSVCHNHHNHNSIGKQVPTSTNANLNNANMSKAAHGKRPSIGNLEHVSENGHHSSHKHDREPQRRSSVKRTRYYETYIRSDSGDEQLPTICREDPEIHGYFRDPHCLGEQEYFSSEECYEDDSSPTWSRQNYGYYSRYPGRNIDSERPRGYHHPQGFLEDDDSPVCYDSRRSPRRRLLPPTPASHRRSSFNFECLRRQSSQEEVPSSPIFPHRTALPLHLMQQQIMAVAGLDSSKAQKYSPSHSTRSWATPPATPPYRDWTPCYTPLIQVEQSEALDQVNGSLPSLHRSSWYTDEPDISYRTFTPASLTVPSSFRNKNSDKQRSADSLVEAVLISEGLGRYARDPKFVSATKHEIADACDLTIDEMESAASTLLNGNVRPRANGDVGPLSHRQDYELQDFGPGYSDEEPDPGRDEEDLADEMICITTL
row,Compound,"FRET change, negative = inhibition"
1,CCC(=O)N1C(C(=O)NCc2ccc(OC)cc2)CSC1c1ccc(OC)cc1 (configuration not stated),-1.99%
2,CCn1c(=NC(=O)CSC(C)=O)sc2cc(OC)ccc21,-3.91%
3,COc1ccccc1C(=O)c1cc2ccc(O)cc2oc1=O,76.2%
4,O=C(NCc1ccc(F)cc1)C1CCCN1C(=O)Nc1cccc(F)c1 (configuration not stated),103%
5,CCC(=O)NCCCNc1nc2c(C)cccc2cc1C#N,78.8%
6,COc1ccc(C2c3ccc(O)cc3Oc3ncn4nc(-c5ccccn5)nc4c32)cc1 (configuration not stated),-40%
7,CC(C)CCN(CCC(C)C)CC(O)Cn1c2ccccc2c(=O)c2ccccc21 (configuration not stated),20.5%
8,CNC(=O)c1ccc(NC(=O)c2cccc(C(F)(F)F)c2)cc1,7.58%
9,CCCCN(CCCC)CC(O)Cn1c2ccccc2c(=O)c2ccccc21 (configuration not stated),175%
10,CCc1cccc(OC2OC(CO)C(O)C(O)C2NC(C)=O)c1 (configuration not stated),7.33%
11,CCC(C)NC(=S)N1CCN(Cc2ccc3c(c2)OCO3)CC1 (configuration not stated),23.1%
12,CN(C)CCOCCOc1ccc(Cl)c2ccccc12,8.55%
13,COc1ccc(S(=O)(=O)N2CCCC2CNC(=O)C(=O)NC2CCCC2)cc1 (configuration not stated),6.72%
14,Cn1cnc(S(=O)(=O)Nc2ccc(OC(F)(F)F)cc2)c1,-17.1%
15,CCOC(=O)C1=CN(CC2CCCO2)C=C(C(=O)OCC)C1c1ccccc1C(F)(F)F (configuration not stated),156%
16,COc1ccc(C[C@H]2CN3C(=NC[C@@H]3Cc3ccccc3)N2CCNC(=O)CCC2CCCCC2)cc1,29.9%
17,CCOC(=O)C1CCCN(CCCc2ccccc2)C1 (configuration not stated),3.01%
18,Nc1ccc2nc(-c3ccccc3)cnc2c1,451%
19,O=C(O)c1ccc(N2N=C(c3ccccc3)CC2c2ccccc2)cc1 (configuration not stated),177%

row,Compound,"FRET change, negative = inhibition"
1,COc1ccc(CCNC(=O)CSc2cn(Cc3cccc(C)c3)c3ccccc23)cc1OC,-2.31%
2,Cn1cc(C(c2ccccc2OCC(=O)O)c2cn(C)c3ccccc23)c2ccccc21,12.7%
3,Cc1ccc(-n2c(C)cc(/C=N/NC(=O)Cn3c4ccccc4c(=O)c4ccccc43)c2C)cc1,19.5%
4,CCOc1ccc(C2C(C#N)=C(N)Oc3cc(O)ccc32)cc1OCC (configuration not stated),102%
5,N#CC(C#N)=C1C=CC=CN1/C(=C\c1ccccc1)C(=O)c1cccs1,57.3%
6,O=C(O)c1ccc(N/N=C/c2ccc(-c3ccccc3Cl)o2)cc1,169% [at 16 µM]
7,O=C1CCc2cc(S(=O)(=O)NC(Cc3ccccc3)C(=O)NCCC3=CCCCC3)ccc2N1 (configuration not stated),-3.37%
8,CSCCC1(C(=O)O)NC(c2ccccc2O)C2C(=O)N(C(C)C)C(=O)C21 (configuration not stated),13%
9,c1ccc2cc3c(NCCN4CCOCC4)ccnc3cc2c1,241%
10,COc1ccccc1/C=N/Nc1nc(C)cc(=O)[nH]1,1.46%
11,O=C(CCCn1c(=O)c2sccc2n(Cc2cc(=O)n3ccccc3n2)c1=O)NCc1ccco1,3.52%
12,O=C(CCCN1C(=O)CSc2ncccc21)N1CCN(Cc2ccccc2)CC1,5.04%
13,CCN1CCc2c(sc(NC(=O)Nc3ccc(Cl)c(Cl)c3)c2C(N)=O)C1,339%
14,O=C(NNc1cc(N2CCCC2)nc(N2CCCC2)n1)c1ccc([N+](=O)[O-])cc1,-22.5%
15,CN(C)/C=C/C(=O)c1c(F)cccc1F,12.1%
16,CC(=O)NNc1cc(N2CCOCC2)nc(N2CCOCC2)n1,10.7%
17,Fc1ccc(-c2nc3ccccn3c2NCc2ccc3c(c2)OCO3)cc1,71.1% [at 16 µM]
18,COC(=O)C1=CN(C)C=C(C(=O)OC)C1c1ccccc1Cl,276%
